Rows were chosen to be rich in hits. Some 3.2% of all compounds tested hit in one or more screens of this group.
DSG3 Ab inh = inhibitors of pemphigus antibody binding to DSG3, primary screen, biochemical, bead-based, flow cytometry, scFv-GFP; Desmoglein-3 (Homo sapiens), P32926; DSG3-coupled beads, scFv-anti-DSG3-GFP binding; active compounds read low; binding (percent of control), % at 10 µM; 0.48% of 310,000 active;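 active = binding more than 3 SD below its plate's average and above zero; inconclusive = below that plate limit but binding exactly zero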;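 note: hits lower antibody fragment binding to DSG3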
NadD inh = inhibitors of S. aureus NadD, primary screen, biochemical, colorimetric, uHTS; purified NadD enzyme, colorimetric absorbance read-out; inhibition, % at 20 µM; 0.78% of 360,000 active; in the data active = inhibition above about 26%
bovine MsrA act = bovine MsrA enzyme activators, primary screen, biochemical, absorbance, HTS; 0.3% of 360,000 active; purified bovine MsrA, absorbance read-out; activation, % at 10.6 µM; AID 602163, 2012; Methionine sulfoxide reductase A (Bos taurus); in the data active = activation above about 7.5%;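 note: 0% = vehicle and 100% = reference activator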
rCAG RNA binder = binders of r(CAG) RNA repeats, primary screen, biochemical, fluorescence | r(CAG) RNA repeat, TO-PRO-1 dye displacement fluorescence | AID 651821, 2012 | inhibition, % at 3 µM | 1.3% of 370,000 active;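 active = inhibition above the plate cutoff, the mean of all test compounds on that plate plus 3 SD, cut at about 35% in these data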;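 note: 0% = DMSO alone and 100% = 100 µM mitoxantrone as full dye displacement; higher means more dye released from RNA so lower well fluorescence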
MsrA inh = bovine MsrA enzyme inhibitors, primary screen, biochemical, absorbance, HTS; purified bovine MsrA, absorbance read-out; Methionine sulfoxide reductase A (Bos taurus); AID 651718, 2012; 0.75% of 360,000 active; inhibition, % at 15.5 µM;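 note: 0% = vehicle wells with enzyme and 100% = reference inhibitor wells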
DAGLB inh = DAGLB lipase inhibitors, primary screen, biochemical, fluorescence, HTS. AID 504411, 2011. inhibition, % at 5.17 µM. 0.059% of 340,000 active. HEK293T DAGLB membrane lysate, EnzChek fluorogenic substrate. Diacylglycerol lipase-beta (Homo sapiens), Q8NCG7; in the data active = inhibition above about 34%;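 note: 0% = enzyme with vehicle and 100% = wells lacking enzyme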
Target sequence (Q8NCG7 whole entry, looked up): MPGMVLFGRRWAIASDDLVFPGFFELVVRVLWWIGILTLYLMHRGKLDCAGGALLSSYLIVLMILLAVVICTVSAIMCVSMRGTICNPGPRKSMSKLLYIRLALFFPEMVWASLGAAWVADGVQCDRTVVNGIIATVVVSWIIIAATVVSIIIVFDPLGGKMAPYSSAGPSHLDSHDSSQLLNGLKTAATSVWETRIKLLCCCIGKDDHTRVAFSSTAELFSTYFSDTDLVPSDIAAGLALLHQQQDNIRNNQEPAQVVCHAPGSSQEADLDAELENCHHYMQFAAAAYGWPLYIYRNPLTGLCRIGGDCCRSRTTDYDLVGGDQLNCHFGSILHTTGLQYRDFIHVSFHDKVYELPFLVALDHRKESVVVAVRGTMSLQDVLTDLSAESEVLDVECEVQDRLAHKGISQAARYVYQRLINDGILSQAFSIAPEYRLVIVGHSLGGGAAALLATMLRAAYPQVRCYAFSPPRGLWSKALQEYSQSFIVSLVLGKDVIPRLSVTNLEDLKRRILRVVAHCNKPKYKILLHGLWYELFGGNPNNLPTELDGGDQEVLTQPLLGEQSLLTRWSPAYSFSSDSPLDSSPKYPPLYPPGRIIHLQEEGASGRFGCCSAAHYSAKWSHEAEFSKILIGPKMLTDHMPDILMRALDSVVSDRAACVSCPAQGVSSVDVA
MsrA conf = bovine MsrA inhibitors, retest, confirmation, biochemical, absorbance, HTS; inhibition, % at 15.5 µM; 41% of 2,300 active; purified bovine MsrA, absorbance read-out; AID 651822, 2012; shares compounds with MsrA inh;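 note: coupled to thioredoxin reductase with NADPH and selenocystamine and DMSO as substrate; 0% = vehicle only and 100% = full effect of reference inhibitor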
Starred values were filed as active, the others as inactive; ? = inconclusive; · = no result shown. Cut-off read from the data, not from the text of the source, unless noted: active = inhibition above about 4.5%; inactive = the rest.

SMILES | DSG3 Ab inh | NadD inh | bovine MsrA act | rCAG RNA binder | MsrA inh | DAGLB inh | MsrA conf
O=C(N/N=C/c1ccc2c(c1)OCO2)c1sc2cc(Cl)ccc2c1Cl | 101 | 21 | -7 | 2 | 0 | -1 | ·
Cc1ccc(S(=O)(=O)N2[C@@H](c3ccc(Br)cc3)C(C(=O)O)=CC[C@H]2c2ccc(C(C)C)cc2)cc1 | 102 | 23 | -6 | 10 | 0 | 9 | ·
Cc1ccc(Cl)cc1N1CCN(S(=O)(=O)c2c(C)[nH]c(C)c2C(=O)N2CCCCC2)CC1 | 102 | 6 | -2 | -4 | 0 | 2 | ·
Cc1ccc(NC2=C/C(=N/S(=O)(=O)c3cccs3)c3ccccc3C2=O)cc1 | 93 | 4 | 4 | 18 | 14* | 11 | 24*
O=C(N/N=C/c1sc(N2CCOCC2)nc1-c1ccccc1)c1ccc(O)cc1 | 88 | 20 | -5 | 8 | 17* | 5 | 10*
O=[N+]([O-])c1cc(/C=N/n2cnnc2)ccc1N1CCCC1 | 104 | -7 | -7 | 2 | 7.7* | 2 | 5.1*
CCOC(=O)C(C)Sc1nnc(NC(=O)c2ccc3c(c2)OCO3)s1 (stereo unspecified) | 99 | -6 | -5 | -1 | 5.1* | -2 | 2
COc1ccc2[nH]c3c(c2c1)CCN1C(=O)C(CC(=O)NCCCn2ccnc2)C[C@H](C(=O)N2CCOCC2)[C@@]31CCC1CCCC1 (stereo partly specified) | 107 | 11 | -2 | 3 | -1 | 2 | ·
COc1ccc(-c2cc3ccc(OCC(N)=O)cc3oc2=O)cc1OC | 103 | -6 | -8 | -1 | 5.6* | -5 | 1
O=Cc1cn(-c2ccccc2)nc1-c1ccc2c(c1)OCCO2 | 105 | -11 | -2 | -1 | 17* | -10 | 12*
COC(=O)CSC1=C(C#N)C(=O)NC2(CCCCC2)S1 | 99 | 3 | -17 | 3 | 5.7* | -2 | 4
CSc1ccc(/C=C/C(=O)OCC(=O)NC2CC2)cc1 | · | -5 | -4 | 1 | 5.0* | 3 | 3
O=C1CC(C(=O)O)S/C(=N\N=C\c2ccc(Br)cc2)N1 (stereo unspecified) | 107 | -1 | -16 | 4 | 4.9* | 1 | 3
COc1ccc(/C=N/NC(=S)Nc2cccc(C(=O)O)c2)cc1OC | · | 4 | -3 | 4 | 7.6* | 5 | 5.6*
COCCCNC(=S)N(CCCO)Cc1cc2cc3c(cc2[nH]c1=O)OCCO3 | 113 | -5 | -2 | -4 | 5.0* | 1 | 2
O=C1C(Cc2ccccc2)Nc2ncnc(N3CCN(c4ccccc4)CC3)c2N1Cc1ccccc1 (stereo unspecified) | 105 | 15 | -4 | 7 | 2 | 7 | ·
COc1ccc(-c2c(Cc3ccccc3)nc(NC(=O)c3ccccc3F)n2C)cc1 | · | · | · | 6 | · | · | ·
COCCNC(=O)/C(C#N)=C1\N=C(NC(=O)c2ccco2)c2ccccc21 | 100 | 6 | -4 | 0 | 4.8* | -9 | 3
Cc1cc(C)cc(C(=O)/C=C2\NC(=O)CS2)c1 | 109 | 0 | -15 | 6 | 5.3* | 1 | 5.3*
Nc1nc(-c2ccccc2)cs1 | 99 | 0 | -4 | 0 | 1 | 4 | ·
Cc1ccc(/C=C/C(=O)OCC(=O)NC(C)c2ccccc2)o1 (stereo unspecified) | 98 | 3 | -3 | 3 | 6.5* | -1 | 3
O=C(NCc1ccc(F)c(F)c1)C1Cc2c(-c3ccc4c(c3)OCO4)ccnc2O1 (stereo unspecified) | · | -3 | -2 | 1 | 0 | · | ·
Cc1cc(C)c2nc(C(F)(F)F)nc(N3CC(C)OC(C)C3)c2c1 (stereo unspecified) | 106 | 1 | -2 | -5 | 14* | -7 | 21*
O=Cc1cn(-c2ccccc2)nc1-c1ccc(F)cc1 | 111 | -4 | -2 | -1 | 12* | -3 | 8.3*
CN(C)S(=O)(=O)c1ccc(C(=O)Nc2ccccc2C(=O)O)cc1 | 106 | -2 | -12 | 24 | 0 | -3 | ·
SMILES | DSG3 Ab inh | NadD inh | bovine MsrA act | rCAG RNA binder | MsrA inh | DAGLB inh | MsrA conf
O=C1c2c(-c3ccc(Br)cc3)noc2CCN1Cc1cn(Cc2ccccc2)nn1 | · | · | · | 2 | 1 | · | ·
Cc1ccc(Nc2c(F)cccc2Cl)c(CC(=O)O)c1 | · | · | · | 7 | · | · | ·
CC1(C)Cc2c(sc(/N=C/N3CCCC3)c2C#N)C(C)(C)N1 | 100 | -2 | 0 | 0 | 5.1* | 0 | 3
COC(=O)c1sccc1NC(=O)CSc1ccccc1NS(=O)(=O)c1ccc(F)cc1 | 105 | -8 | 3 | 27 | 0 | -3 | ·
O=C(Nc1nnc(-c2ccncc2)s1)Nc1ccccc1F | 102 | -2 | -8 | 0 | -1 | -3 | ·
Cc1cc(NS(=O)(=O)c2ccc(NC(=O)COc3ccccc3Cl)cc2)no1 | 86 | -7 | -3 | 24 | 0 | 2 | ·
NS(=O)(=O)c1ccc(-c2ccc(/C=N/Nc3ccc(C(=O)O)cc3)o2)cc1 | 95 | -10 | -6 | 17 | 3 | 3 | ·
Oc1cccc(C=NN=C2c3ccccc3-c3ccccc32)c1 | 102 | -3 | -4 | 20 | 1 | 5 | ·
COc1ccc(C(C(=O)NC2CCCC2)n2c(CSCCOc3ccccc3)nc3ccccc32)cc1 (stereo unspecified) | · | · | · | 6 | 0 | · | ·
N=c1occ(C(=O)c2cc(F)ccc2O)cc1C(=O)NC1CCCCC1 | 103 | 1 | -2 | 3 | 4.9* | 2 | 0
COC(=O)[C@]12C[C@H](CC(=O)NCCc3ccccc3OC)C(=O)N(CCc3ccc(OC)c(OC)c3)C1=C[C@H](COCc1ccccc1)O[C@@H]2C | · | · | · | 3 | · | · | ·
Cc1ccc(NC(=O)C2CCCO2)cc1[N+](=O)[O-] (stereo unspecified) | 110 | -4 | -4 | -3 | 39* | -1 | 8.4*
N#C/C(=C\c1cccnc1)c1ccc([N+](=O)[O-])cc1 | 111 | -2 | 5 | -1 | 4 | -1 | ·
CCOc1cc(/C=N/NC(=O)Cn2nc([N+](=O)[O-])cc2C)cc(Br)c1OCc1ccccc1C | 95 | 23 | -9 | 9 | 1 | -2 | ·
N#C/C(=C\C=C\c1ccccc1)C(=O)NCc1cccnc1 | 106 | -6 | -4 | -2 | 7.6* | 3 | 6.8*
COc1cc(/C=N/NC(=O)/C(=C\c2ccc3c(c2)OCO3)NC(=O)c2ccccc2)ccc1O | 96 | 20 | -7 | 21 | 8.7* | 3 | 4.9*
Cc1cc(C)c2c3c(sc2n1)C(c1cccc(F)c1)C(C#N)=C(N)O3 (stereo unspecified) | 97 | 5 | -3 | 12 | 10* | -4 | 4
OC(c1ccccc1)(c1ccccc1)C1CCN(CCCOc2ccc(Br)cc2)CC1 | · | · | · | 1 | · | · | ·
